# About 5,800 (36%) of roughly 16,000 compounds were called active. Roughly 23% stayed inconclusive and do not appear here. The call rests on the fitted dose curve; in most records, active means well fitted curve in the direction sought with a large enough effect; inconclusive means small, poorly fitted or top-dose-only effect, or effect the other way; inactive means no such curve, though single readings can be large or run the other way. This is one part of the list.
# Target: Cytochrome P450 2C19 (Homo sapiens) (UniProt P33261)
# Sequence (P33261 whole entry, looked up): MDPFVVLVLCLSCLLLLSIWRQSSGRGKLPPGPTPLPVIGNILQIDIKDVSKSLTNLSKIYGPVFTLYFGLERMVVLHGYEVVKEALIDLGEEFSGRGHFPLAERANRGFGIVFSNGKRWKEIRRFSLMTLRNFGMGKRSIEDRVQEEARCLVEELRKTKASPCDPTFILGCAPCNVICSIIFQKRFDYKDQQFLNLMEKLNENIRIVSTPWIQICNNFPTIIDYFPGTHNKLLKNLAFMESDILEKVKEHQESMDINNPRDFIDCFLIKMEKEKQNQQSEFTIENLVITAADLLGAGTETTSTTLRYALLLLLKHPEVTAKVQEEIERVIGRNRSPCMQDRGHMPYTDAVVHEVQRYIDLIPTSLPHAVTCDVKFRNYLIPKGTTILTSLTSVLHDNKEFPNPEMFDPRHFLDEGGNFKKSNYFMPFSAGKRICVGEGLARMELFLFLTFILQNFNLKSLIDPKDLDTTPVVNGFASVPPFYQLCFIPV
# Assay: Cytochrome panel assay with activity outcomes
# Conditions: recombinant CYP, pro-luciferin dealkylation, luminescence, p450-cyp2c19; series mostly up to 57.1 µM; activity, negative = inhibition: at the top concentration
# On the % scale 0 is the no-effect control and ±100 the full control effect.
SMILES,"activity, negative = inhibition",AC50
Cc1cc(Cl)nc(NC(=O)CSc2ccc(Cl)cc2)n1,34.4% [at 11.4 µM] (inactive),–
COC(=O)c1c(-c2cc(OC)c(OC)c(OC)c2)c2ccnc(OCc3ncccn3)c2c(=O)n1Cc1ccnc(C)c1,-37.4% (inactive),–
O=[N+]([O-])c1ccc(CSc2ncnc3c2ncn3[C@@H]2O[C@@H](CO)[C@@H](O)[C@H]2O)cc1,–,inactive
CCN1C(=O)/C(=C/C=C2/SCCN2C)SC1=S,–,14.1 µM (active)
CCOC(=O)[C@H](CCc1ccccc1)N[C@@H](C)C(=O)N1CCC[C@H]1C(=O)O,–,inactive
COc1cc(Cl)c(CC(=O)c2c[nH]c3ccccc23)cc1OC,–,1 µM (active)
COc1ccc(NC(=O)N2CC[C@@]3(CCCN(C(=O)c4cccc(F)c4)C3)C2)cc1,14.1% (inactive),–
COc1ccc(-n2c(=O)c(-c3cccs3)nc3cnc(Nc4cccc(OC)c4)nc32)cc1,-16.8% (inactive),–
Cc1ccccc1NS(=O)(=O)c1cc(C(=O)Nc2cccc(N(C)S(C)(=O)=O)c2)ccc1C,–,3.55 µM (active)
COc1ccc(S(=O)(=O)N2CCc3ccccc3C2)cc1OC,–,0.447 µM (active)
Nc1nc(N)c2nn(-c3ccc(C(=O)O)cc3)nc2n1,19.9% [at 11.4 µM] (inactive),–
Cn1c(SCC(=O)NC2CC2)nnc1-c1cccc(NC(=O)c2ccccc2F)c1,5.1% (inactive),–
COCC(=O)N1CCC2(CCN(Cc3ccccc3OC)CC2)CC1,15.4% (inactive),–
COc1cc2c(cc1OC)C(C(=O)Nc1ccccn1)C(c1cccnc1)N(C)C2=O (stereo not given),-28.9% (inactive),–
CCC/C=C(\CCC)C(NS(=O)(=O)c1ccc(-c2ccccc2)cc1)c1ccc(C(=O)OC)cc1 (stereo not given),–,1.26 µM (active)
CC(=O)Nc1cccc(C(=O)OC(C(=O)c2ccc(C)c(C)c2)c2ccccc2)c1 (stereo not given),–,3.98 µM (active)
Nc1cc(=O)[nH]c(SCC(=O)Nc2ccc(S(=O)(=O)N3CCOCC3)cc2)n1,25.5% (inactive),–
C/C(CCN1CCCc2nc(C)c(C)cc21)=N\OC[C@@H](O)COCc1ccco1,7.43% [at 11.4 µM] (inactive),–
CCCCN(C)Cc1c(C)[nH]c2ccc(Cl)cc2c1=O,-27.8% (inactive),–
C=CCOc1cccc(/C=N/NC(=O)C(=O)NCc2ccco2)c1,–,inactive
c1ncc(-c2ccc3c(c2)OCO3)c(NCCc2cnc[nH]2)n1,–,0.0398 µM (active)
O=c1cc(CO)oc(CN2CCCC2)c1O,-9.57% (inactive),–
CC(=O)Nc1c(I)c(C(=O)N[C@H]2[C@@H](O)[C@H](O)[C@H](CO)O[C@@H]2O)c(I)c(N(C)C(C)=O)c1I,12.2% [at 25.6 µM] (inactive),–
C/C=C\C(=O)N(CC)c1ccccc1C,-41.5% [at 25.6 µM] (inactive),–

SMILES,"activity, negative = inhibition",AC50
CN(C)CCSCCO,28.5% [at 11.4 µM] (inactive),–
Cc1nn(C)cc1CNC(=O)CCC(=O)O,-3.78% (inactive),–
CCCc1ccc(C2C3=C(CC(C)(C)CC3=O)NC3=C2C(=O)c2ccccc23)cc1 (stereo not given),–,4.47 µM (active)
COc1ccc(O[C@H]2C=C[C@@H](c3ccccc3)O[C@H]2COC(=O)CC/C(C)=N\O[C@@H](C)CN2CCCCc3nc(C)c(C)cc32)cc1,–,5.01 µM (active)
CCn1c(SCC(=O)Nc2ccc3c(c2)OCCO3)nc2c(c1=O)SC(C)C2 (stereo not given),–,8.91 µM (active)
NCCCCNS(=O)(=O)c1ccc2c(Cl)cccc2c1,–,0.00251 µM (active)
COc1ccc(-c2csc(NC(=O)CCn3cnc4ccccc4c3=O)n2)cc1OC,–,2.82 µM (active)
c1ccc(-c2c3ccccc3nc3[nH]c4ccccc4c23)cc1,–,10 µM (active)
Cc1cc(-c2cc(-c3ccc(Cl)cc3)nc(N)c2C#N)co1,–,0.282 µM (active)
Cc1cc(Cc2c(C)c(C)c(Cc3cc(C)cc(C(C)(C)C)c3O)c(C)c2C)c(O)c(C(C)(C)C)c1,37.4% [at 11.4 µM] (inactive),–
Clc1ccc(Cl)c(Nc2ccnc(SCc3ccccc3)n2)c1,–,5.01 µM (active)
CC1CCN(CC(=O)N2c3ccccc3Sc3cc4ccccc4cc32)CC1,–,3.16 µM (active)
COC(=O)N1CCC2(CCCN(Cc3nccs3)C2)CC1,–,20 µM (active)
C[N+]1(CC(=O)OCCCc2ccccc2)CCOCC1,–,inactive
C[C@@]12C[C@H](O)[C@@H]3[C@H](CCC4=CC(=O)CC[C@]43C)[C@H]1CC[C@@H]2c1csc(N)n1,–,3.98 µM (active)
O=C(Cc1ccccc1)NC(NCCc1ccccc1)C(Cl)(Cl)Cl (stereo not given),–,0.794 µM (active)
Cc1ccc2c(c1)N[C@H](c1ccc(C(=O)O)cc1)c1cccn1-2,-26.9% [at 11.4 µM] (inactive),–
CC(C)CCN1C(=O)c2ccc(-c3nc4ccccc4c(=O)o3)cc2C1=O,–,14.1 µM (active)
CN(C)CCCO[C@H]1[C@H]([C@H](O)CO)O[C@H]2OC(C)(C)O[C@@H]21,36.3% (inactive),–
COc1ccc(CC(=O)NCc2ccccn2)cc1OC,–,28.2 µM (active)
CCCn1nc2cc(C(=O)NC3CCCc4ccccc43)ccc2c1OCC (stereo not given),–,28.2 µM (active)
CC1CCCN(C(=O)c2sc3cc([N+](=O)[O-])ccc3c2Cl)C1 (stereo not given),–,3.98 µM (active)
CCNc1ncc2nc(-c3ccc(Cl)cc3)c(=O)n(C[C@H]3CCCO3)c2n1,9.08% (inactive),–
Cc1ccc(S(=O)(=O)Oc2cc(N)c3c(n2)CCC3)cc1,–,1 µM (active)

SMILES,"activity, negative = inhibition",AC50
O=c1cnc2cnc(Oc3cccc(Cl)c3)nc2n1Cc1ccc(F)cc1,–,20 µM (active)
O=c1c2ccccc2nnn1CSc1nnnn1-c1ccccc1,–,7.94 µM (active)
Cc1nc(SCC(=O)c2cc3ccccc3oc2=O)c(C#N)c(C)c1C(=O)Nc1ccccc1,7.27% (inactive),–
CCOC(=O)c1c(C)n(C)c2ccc(OC(=O)c3ccco3)cc12,–,5.01 µM (active)
O=C(Oc1ccccc1N1C(=O)C2CCCCC2C1=O)c1ccccc1 (stereo not given),–,25.1 µM (active)
NNC(=O)CNc1cccc(Br)c1,-2.2% [at 11.4 µM] (inactive),–
FC(F)(F)c1ccccc1-c1cncnc1NCCc1cnc[nH]1,–,0.01 µM (active)
COc1cccc(Cn2c(=O)c(CCc3ccccc3)nc3cnc(N4CCN(C)CC4)nc32)c1,–,7.94 µM (active)
CC1(C)S[C@@H]2[C@H](NC(=O)[C@@H](N)c3ccc(O)cc3)C(=O)N2[C@H]1C(=O)O,3.5% [at 25.6 µM] (inactive),–
CNC(=O)/C=C1\NC(C)(C)Cc2c1ccc1ccccc21,–,2.51 µM (active)
Cc1ccccc1OCCNC(=S)Nc1ccccc1,–,0.794 µM (active)
CCCNC(=S)Nc1ccc(Br)cc1,–,7.94 µM (active)
COCCNc1ncnc2ccc(-c3ccccc3CN(C)C)cc12,30.9% (inactive),–
Cc1ccccc1-c1nc(N(C)Cc2ccco2)c2ccccc2n1,–,10 µM (active)
O=c1c(-c2ccc(F)cc2)nc2cnc(N3CCOCC3)nc2n1C1CC1,2.66% (inactive),–
COc1cccc(-c2ccc3ncnc(N4CCOCC4)c3c2)c1,–,3.98 µM (active)
CCOC(=O)C1CCN(C(=O)C2CCN(c3nc4ccc(OC)cc4s3)CC2)CC1,–,11.2 µM (active)
CC(C)OC(=O)C1=C2SCC(=O)N2C(N)=C(C#N)C1,–,2.51 µM (active)
N[C@@H](Cc1ccnnc1)C(=O)O,35.8% [at 11.4 µM] (inactive),–
Cc1ccc(CNC(=O)C2CCC(=O)N2C2CCCCC2)cc1 (stereo not given),–,3.16 µM (active)
C1CNCCOCCNCCN1,-22.9% (inactive),–
CCc1cc2cc(C)c(C)cc2nc1SCC(=O)NNC(=O)c1ccco1,1.63% (inactive),–
Cc1nn(-c2ccccc2)c(C)c1/C=N/NC(=O)c1cc(-c2ccc(Cl)s2)[nH]n1,–,10 µM (active)
COc1ccccc1NC(=O)COC(=O)c1ccc(S(=O)(=O)NCc2ccco2)cc1,–,5.01 µM (active)

SMILES,"activity, negative = inhibition",AC50
COc1cccc2c(=O)c(C(=O)NCc3cccs3)c[nH]c12,–,7.94 µM (active)
COC(=O)c1sccc1-c1ccc(C(=O)Nc2cccnc2)o1,–,3.16 µM (active)
Fc1cc2nc(-c3ccncc3)[nH]c2cc1F,–,7.08 µM (active)
CCN(CC)S(=O)(=O)c1cc(C(=O)Nc2ccccc2C(=O)O)ccc1OC,-24.1% (inactive),–
CON1C(=O)C(=O)N(OC)C(C)(C)C1C (stereo not given),-27% (inactive),–
CCCCSc1nnc(-c2ccc(C)cc2)n1C,–,14.1 µM (active)
COCCCNC(=O)c1ccc2c(=O)n(CC3CCCO3)c(=S)[nH]c2c1 (stereo not given),12% (inactive),–
CCC(C)C(NS(=O)(=O)c1ccc(C)cc1)C(=O)Oc1ccc2c3c(c(=O)oc2c1)CCC3 (stereo not given),–,3.98 µM (active)
COCCNC(=O)c1cc2c3ccccc3n(C)c2s1,–,11.2 µM (active)
COC(=O)COc1ccsc1C(=O)OC,-18.3% (inactive),–
COc1ccccc1C(=O)O/N=C1/CCCc2c1ccc(OC)c2[N+](=O)[O-],–,0.631 µM (active)
CCN1C(=O)[C@H]2[C@@H]3[C@H](O)C=CC(=O)[C@H]3CC[C@H]2C1=O,-2.48% [at 11.4 µM] (inactive),–
COc1ccc(C(=O)NC2CCN(C(=S)Nc3cccc(C)c3)CC2)cc1,–,8.91 µM (active)
CS(=O)(=O)c1cnc2c(-c3ccc(F)cc3)cnn2c1N,-15.9% (inactive),–
Cc1cccc(CNc2cc(-c3cccc(C#N)c3)ncn2)c1,–,6.31 µM (active)
CC1=CC(C)(C)Nc2ccc(CSc3ccccc3)cc21,–,0.316 µM (active)
CCC/C=C(\CCC)C(NS(=O)(=O)c1ccc(C(F)(F)F)cc1)c1ccc(-c2ccccc2)cc1 (stereo not given),–,7.94 µM (active)
O=C(c1cc(C(F)(F)F)cc(C(F)(F)F)c1)N1CCC2(CC1)CCN(c1ncccn1)CC2,-29.9% (inactive),–
CC(Cc1ccccc1)C(=O)NCc1ccccn1 (stereo not given),-18.2% (inactive),–
CC(=O)NC1=NC(=O)CS1,-12.1% (inactive),–
Cc1ccc(-c2ccc(=O)n(CC(=O)NCc3ccco3)n2)cc1,–,7.94 µM (active)
O=C1c2ccccc2C(Cc2ccncc2)(Cc2ccncc2)c2ccccc21,-30.9% (inactive),–
CN(CCC(=O)O)S(=O)(=O)c1ccccc1,-21.5% [at 11.4 µM] (inactive),–

# Source: PubChem BioAssay AID1851 (National Center for Advancing Translational Sciences (NCATS), 2009)
